Results from PubChem BioAssay (NCATS).
Several values for one entry are separate records, joined by “and”; a condition that tells them apart may be missing. Equal values may be shown once. Inconclusive results are not listed. More than one record can exist for a structure, and the calls need not agree. Activity calls are given as the source filed them. Calls follow the shape of the dose curve; as a rule, active = well fitted curve in the direction sought with a large enough effect; inconclusive = small, poorly fitted or top-dose-only effect, or another doubt; inactive = no such curve, though single readings can be large; an effect the other way counts as inactive or inconclusive. Non-standard residues stand in square brackets, D forms with d. Residues, ends and D or L forms follow the SMILES beside them. *: point of attachment. Sta = CC(C)C[C@H](N)[C@@H](O)CC(=O)O; Isovaleryl = CC(C)CC(=O)*

Key:
[1] = system: CRL-7250; experiment: Cytotoxic Profiling of Annotated Libraries Using Quantitative High-Throughput Screening (AID 1296008); conditions: Five cell lines viability, CellTiter-Glo ATP luminescence, 48-72 h; max response: stronger effect = lower value; also: nearly all actives have a fitted effect of over 60% in size; as to max response: % is scaled to controls: 0 for no effect and ±100 for the full control effect
How it was run: (§1)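 Cells exposed to compounds for 48 or 72 hr at 37 degrees Celsius. Viability read as ATP-coupled luminescence with CellTiter-Glo after 10 min at room temperature.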

[2] = system: HEK293; experiment: as above; conditions: Five cell lines viability, CellTiter-Glo ATP luminescence, 48-72 h; max response: stronger effect = lower value
How it was run: as §1

[3] = system: HaCat; experiment: as above; conditions: Five cell lines viability, CellTiter-Glo ATP luminescence, 48-72 h; max response: stronger effect = lower value
How it was run: as §1

[4] = system: KB-3-1; experiment: as above; conditions: Five cell lines viability, CellTiter-Glo ATP luminescence, 48-72 h; max response: stronger effect = lower value
How it was run: as §1

[5] = system: NIH3T3; experiment: as above; conditions: Five cell lines viability, CellTiter-Glo ATP luminescence, 48-72 h; max response: stronger effect = lower value
How it was run: as §1

[6] = system: MCC-13; experiment: qHTS assay to identify novel small-molecules to repurpose for Merkel cell carcinoma treatment (AID 1296009); conditions: MCC and control cell lines, CellTiter-Glo viability, 72 h; series mostly up to 46 µM; also: nearly all actives have a fitted effect of over 60% in size
How it was run: (§2)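 Cells were treated for 72 hr at 37 degree celsius with compounds in 8- or 11-point dose response. Viability was read by CellTiter-Glo luminescence, normalized to no-cell (cytotoxicity) and DMSO controls.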

[7] = system: MCC-26; experiment: as above; conditions: MCC and control cell lines, CellTiter-Glo viability, 72 h; series mostly up to 46 µM
How it was run: as §2

[8] = system: MKL-1; experiment: as above; conditions: MCC and control cell lines, CellTiter-Glo viability, 72 h; series mostly up to 46 µM
How it was run: as §2

[9] = system: MKL-2; experiment: as above; conditions: MCC and control cell lines, CellTiter-Glo viability, 72 h; series mostly up to 46 µM
How it was run: as §2

[10] = system: UISO; experiment: as above; conditions: MCC and control cell lines, CellTiter-Glo viability, 72 h; series mostly up to 46 µM
How it was run: as §2

[11] = system: WaGa; experiment: as above; conditions: MCC and control cell lines, CellTiter-Glo viability, 72 h; series mostly up to 46 µM
How it was run: as §2

[12] = system: C33A; experiment: Primary qHTS to identify gynecologic anti-cancer compounds using libraries of approved drugs and bioactive compounds (AID 1345084); conditions: Gynecologic cancer cell panel viability, ATPlite luminescence, 48 h; series mostly up to 57.5 µM; also: nearly all actives have a fitted effect of over 55% in size
How it was run: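 Five-concentration response, 48 h; readout is ATP-driven luciferase luminescence.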

[13] = system: SC27B; experiment: qHTS profiling for inhibitors of Plasmodium falciparum proliferation (AID 504749); also: nearly all actives have a fitted effect of over 60% in size; conditions: P. falciparum in erythrocytes, SYBR Green DNA, 72 h; series mostly up to 28.7 µM
How it was run: (§3)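 P. falciparum-infected erythrocytes (0.3% parasitemia, 2.5% hematocrit) incubated with compound 72 h at 37 C, 5% CO2. Parasite DNA detected by SYBR Green after lysis, overnight at room temperature; normalised to 0.29 uM artemisinin and DMSO.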

[14] = system: TAB165; experiment: as above; conditions: P. falciparum in erythrocytes, SYBR Green DNA, 72 h; series mostly up to 28.7 µM
How it was run: as §3

[15] = system: W2; experiment: as above; conditions: P. falciparum in erythrocytes, SYBR Green DNA, 72 h; series mostly up to 28.7 µM
How it was run: as §3

[16] = system: HACAT; experiment: qHTS assay to identify novel small-molecules to repurpose for Merkel cell carcinoma treatment (AID 1296009); conditions: MCC and control cell lines, CellTiter-Glo viability, 72 h; also: nearly all actives have a fitted effect of over 60% in size
How it was run: as §2

[17] = system: NIH3T3; experiment: as above; conditions: MCC and control cell lines, CellTiter-Glo viability, 72 h; at 44.8 µM (top of the series) unless noted
How it was run: as §2

[18] = system: HEK293T; experiment: as above; conditions: MCC and control cell lines, CellTiter-Glo viability, 72 h; at 44.8 µM (top of the series) unless noted
How it was run: as §2

[19] = system: TAB109; experiment: qHTS profiling for inhibitors of Plasmodium falciparum proliferation (AID 504749); also: nearly all actives have a fitted effect of over 60% in size; conditions: P. falciparum in erythrocytes, SYBR Green DNA, 72 h; series mostly up to 28.7 µM
How it was run: as §3

[20] = system: TAB113; experiment: as above; conditions: P. falciparum in erythrocytes, SYBR Green DNA, 72 h; series mostly up to 28.7 µM
How it was run: as §3

[21] = at 44.8 µM (top of the series) unless noted
Potency is read from the fitted curve at half-maximal effect.

CN(C)CCCC1(c2ccc(F)cc2)OCc2cc(C#N)ccc21 (stereo unspecified)
inactive: max response [1] -4.07% | max response [2] -24.9% | max response [3] -6.25% and -3.5% | max response [4] -8.3% and 1.59% | max response [5] -3.81% and 4.08% | Potency [6] | Potency [7] | Potency [8] | Potency [9] | Potency [10] | Potency [11] | Potency [12]

S=c1nc[nH]c2nc[nH]c12
active: Potency [2] 6.68 µM and 13.2 µM | Potency [3] 14800 nM | Potency [4] 7.43 µM | Potency [5] 1.88 µM and 4.69 µM | Potency [6] 2.99 µM and 11.8 µM | Potency [10] 4.18 µM | Potency [11] 1.19 µM and 2.96 µM | Potency [12] 10 µM
inactive: max response [1] -19.8% | Potency [7] | Potency [8] | Potency [9]

CCCCC(CC)COC(=O)C(C#N)=C(c1ccccc1)c1ccccc1 (stereo unspecified)
active: Potency [13] 8910 nM | Potency [14] 8910 nM | Potency [15] 6750 nM | Potency [2] 18.8 µM
inactive: max response [3] -0.998% | outcome [3] | outcome [4] | max response [5] -1.9% | outcome [5] | outcome [16, 21] | Potency [6] | Potency [7] | Potency [8] | outcome [17] | Potency [11] | Potency [12]

NNc1nncc2ccccc12
inactive: outcome ([16]; at 17.4 µM (top of the series)) | outcome ([16]; at 44.8 µM (top of the series)) | outcome [18] inactive [at 17.4 µM] | Potency [6] | Potency [7] | Potency [8] | Potency [9] | outcome [17] inactive [at 17.4 µM] | Potency [10] | Potency [11] | Potency [12]
active: Potency [15] 3220 nM

CCCOc1ccc2nc(NC(=O)OC)[nH]c2c1
active: Potency [1] 668 nM and 132 nM | Potency [2] 0.15 µM | Potency [4] 0.731 µM | Potency [6] 188 nM
inactive: Potency [13] | Potency [19] | Potency [20] | Potency [14] | Potency [15] | outcome [3] | outcome [16, 21]

CC[C@]1(O)C[C@H]2CN(CCc3c([nH]c4ccccc34)[C@@](C(=O)OC)(c3cc4c(cc3OC)N(C=O)[C@H]3[C@@](O)(C(=O)OC)[C@H](OC(C)=O)[C@]5(CC)C=CCN6CC[C@]43[C@@H]65)C2)C1
inactive: outcome [3] | outcome [16, 21]
active: Potency [13] 1580 nM | Potency [19] 2000 nM | Potency [20] 2510 nM | Potency [15] 338 nM | Potency [1] 29.6 nM and 211 nM | Potency [2] 14.8 nM and 150 nM | Potency [4] 1.7 nM and 1.84 µM | Potency [6] 209 nM and 376 nM | Potency [7] 46.9 nM | Potency [8] 9.3 nM and 33.5 nM | Potency [9] 11.9 nM | Potency [10] 3 nM and 21.1 nM | Potency [11] 3.3 nM and 26.6 nM | Potency [12] 0.631 µM

Nc1nc(Cl)nc2c1ncn2[C@H]1C[C@H](O)[C@@H](CO)O1
active: Potency [2] 2.35 µM | Potency [3] 1320 nM | Potency [5] 935 nM | Potency [8] 418 nM | Potency [9] 418 nM | Potency [10] 0.372 µM | Potency [11] 418 nM
inactive: Potency [13] | Potency [19] | Potency [20] | Potency [14]

NC(=NCc1ccccc1)NC(=O)c1nc(Cl)c(N)nc1N
inactive: max response [2] -5.25% | outcome [3] inactive; activator | max response [4] -6.74% | max response [5] 3.69% | outcome [16, 21] inactive; activator | Potency [6] | Potency [7] | Potency [8] | Potency [10] | Potency [11]

CC(C)CC(=O)N[C@H](C(=O)N[C@H](C(=O)N[C@@H](CC(C)C)[C@@H](O)CC(=O)N[C@@H](C)C(=O)N[C@@H](CC(C)C)[C@@H](O)CC(=O)O)C(C)C)C(C)C (Isovaleryl-VV[Sta]A[Sta]-OH)
inactive: max response [1] 0.655% | max response [2] -5.42% | max response [4] 15.7% and 7.23% | max response [5] 0.118% | Potency [6] | Potency [7] | Potency [8] | Potency [9] | Potency [10] | Potency [11] | Potency [12]

O=C(O)c1cccc(-c2noc(-c3ccccc3F)n2)c1
inactive: Potency [13] | Potency [19] | Potency [20] | Potency [14] | Potency [15] | outcome [1] | max response [3] -27.5% and -24.9% | outcome [3] | max response [4] -19.9% and 8.42% | max response [5] -7.81% | outcome [16, 21] | Potency [6] | Potency [7] | Potency [8] | Potency [9] | Potency [10] | Potency [11]
active: Potency [12] 11.2 µM and 12.6 µM

CCCc1cc(=O)[nH]c(=S)[nH]1
inactive: Potency [13] | Potency [19] | Potency [20] | Potency [14] | Potency [15] | max response [1] 1.74% and -1.3% | max response [2] 2.66% | max response [4] 0.476% | outcome [4] | outcome [5] inactive; activator | Potency [6] | Potency [7] | Potency [8] | Potency [9] | outcome [17] inactive; activator | Potency [10] | Potency [12]
inactive and 18.7 µM (active): Potency [11]

CC(C)c1nc(CN(C)C(=O)N[C@H](C(=O)N[C@@H](Cc2ccccc2)C[C@H](O)[C@H](Cc2ccccc2)NC(=O)OCc2cncs2)C(C)C)cs1
inactive: max response [1] -16.9% and 0.649% and -2.4% | max response [3] -41.4% and 3.85% | outcome [3] | max response [4] -5.85% and -8.86% and 1.74% | max response [5] -19.1% and 3.76% | outcome [5] | outcome [16, 21] | Potency [6] | Potency [8] | Potency [9] | outcome [17] | Potency [10] | Potency [11] | Potency [12]
